Results taken from PubChem BioAssay AID1159580 (chemical genetic matrix, 2015).
Screen size: about 5,500 compounds; about 2,000 (36%) were called active. Not shown: some 18% with an inconclusive outcome. No stated cut-off is given here; in the data, active means normalized growth mostly below about 0.91 (no sharp cut-off); inconclusive means no clear call, values can overlap the other calls; inactive means mostly above about 0.92. Some of the results follow.

Test: chemical genetic growth profiling, strain panel (AID 1159580);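 further: tested at 20 µM; growth read once vehicle control cultures reached saturation at 30 °C; 1 = growth at the plate median or of vehicle wells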
Conditions: S. cerevisiae deletion strains, growth OD

Measured: normalized growth

C#CCN(C)CCCOc1ccc(Cl)cc1Cl
inactive: locus YAL040C, strain CLN3, stronger effect = lower value 1.01 | locus YCL061C, strain MRC1 (second series), stronger effect = lower value 0.989 | locus YDR150W, strain NUM1, stronger effect = lower value 0.974 | locus YDR363W, strain ESC2, stronger effect = lower value 0.991 | locus YER002W, strain NOP16, stronger effect = lower value 0.993 | locus YMR263W, strain SAP30, stronger effect = lower value 1 | locus YMR307W, strain GAS1, stronger effect = lower value 0.989 | locus YNL175C, strain NOP13, stronger effect = lower value 1 | locus YNL197C, strain WHI3, stronger effect = lower value 1 | locus YNL224C, strain SQS1, stronger effect = lower value 1.01 | locus YNL322C, strain KRE1, stronger effect = lower value 0.993 | locus YOR083W, strain WHI5 (second series), stronger effect = lower value 0.896 | locus YPL055C, strain LGE1, stronger effect = lower value 0.961
